Measured values reported in PMC12864922, “TDP-43 directly inhibits mRNA accumulation in neurites through modulation of mRNA stability”.
Whole data set: some 9,900 sequences, median “r (bound/input frequency ratio)” near 0.7, cut for the highest 2% near 6.5. This is one part of a sample in which the highest values are shown more often than they occur.

B1: ENSMUSG00000061578.946|Ksr2 (ssRNA)
RNA: GGGAGUUCUACAGUCCGACGAUCGCUUCGAUAUCCGCAUGCUAAACAAGAAGACUGCAUGUUAACGCUCCUGCCACUGUUGCCCCUUCCUUUACCCUUGGCAGACAUUGCUAAUCAAUCUCAGCACAGUUUCCAACCACAGUCAUAGAACAUUUGCCACAAAGGCCCUGGAUGUGACUAUAUGUGCUGAGAAGGGAAGGUAGUUUUCCCCCAGAAAGUCCCUUCUAAUAAACAUUGAUGACUUUAGAAUCCAUGACUCAGAAUUUUCCAGAGACCCAAUCCCUCGGGGUCCACUUAGUGAUGGCUCUUGCGGUCGCACUAGUGUGGAAUUCUCGGGUGUCAAGG
B2: ENSMUSG00000058297.101|Spock2|105:110 (ssRNA)
RNA: GGGAGUUCUACAGUCCGACGAUCGCUUCGAUAUCCGCAUGCUAAUUUGAUAUGAAAGCCCCACCACGGUCUUGUGGUGAUGAGGCAGGACCUGUACACACAGCAAGGCUUACUAUCCGUCUCCUGACAUCCGAAGAGCUCGUCGCAGCACACACUAAUGGCCCUUGGGCUGCACGUGGUUAAGCAUAGCUGUCUCUGUGGCCCAACACAAAGAGGUAAACUUACUUAAAACACAGGGGUUUUGUUGCUGUUUGUUUUUUGUUAGUUUGUUUGUUGAUAAUUGGAUUGAGGAGUUAAUCCUCUGCUCUUGCGGUCGCACUAGUGUGGAAUUCUCGGGUGUCAAGG
B3: ENSMUSG00000029636.282|Wasf3 (ssRNA)
RNA: GGGAGUUCUACAGUCCGACGAUCGCUUCGAUAUCCGCAUGCUAGCGCCAUGGCCAUCCUGGAGCCUGCGCACACGUGGCCGCUGCUGUGACUCGCUGUCCUUGGUAAUUGGUGAGAGGCUUUUUCUUUCUUUCUCAGUUCUGCUUUUCCACACUGAGACCCACCAUGUUGACAUCAUCCUCGCGACGUUGACAUUUGAGCCUUUUGUUCUGUCUCCCAUGUGCCCUGUAGAACCCAGCACUCAUGUUUGGCAAAACUUUUUUUGGUAAGGUCCUUAUGCUCUCAGGGUGGAGGGAAGACAUUACUCUUGCGGUCGCACUAGUGUGGAAUUCUCGGGUGUCAAGG
B4: ENSMUSG00000058297.560|Spock2 (ssRNA)
RNA: GGGAGUUCUACAGUCCGACGAUCGCUUCGAUAUCCGCAUGCUAACCUGGGGGUGCAAAAGGAGAUUCAAGACAUCCGUACCAAGUCAGGCAGAGCUACCCGCUUCUCAGCCCGUGUCCCACUUAAAACCGUCCGAUGUGUAAUCACUGAGCUUAGAGUUAAACAUUGUGGUCAAGUGCUUGGGUUCCGUCUGUAGAUUUAAGUGCUGACGUUGUAUCUCUCAGUAAUUUUAGAUGUCUUUUAAAAAAUCUGAACAAGUGUUAGACCCGUGUGUGCGUUGGUGGGCACUCAAGCAUCCCGUGGGCUCUUGCGGUCGCACUAGUGUGGAAUUCUCGGGUGUCAAGG
B5: ENSMUSG00000031028.59|Tub|169:181;199:203 (ssRNA)
RNA: GGGAGUUCUACAGUCCGACGAUCGCUUCGAUAUCCGCAUGCUACCCAGUCCUGGGUCAGUCCCCUGCUGCAGUGGUGUUAUCACACCGGAAAGCCUCUUCACCUGGAGGUACAGAGGGAGAGGAAGCACAAGCCUGGCUGCUGUGGCUCAGCCAUCCACUCAGCCUACGAGUCAGAGACAGUGGGUGUCCCGGGAAGCAGGGGUACAGUGACACACACACAUACUACAGGGCACUCAAGCUCAUACUAGAAAAAGCUCUGGUGGUCAGCAGAAAGCACUCCCACUUCAAAAGGGCCCAUUAGGCUCUUGCGGUCGCACUAGUGUGGAAUUCUCGGGUGUCAAGG
B6: ENSMUSG00000034801.92|Sos2 (ssRNA)
RNA: GGGAGUUCUACAGUCCGACGAUCGCUUCGAUAUCCGCAUGCUACAGAGCAAGUCCCAGGACAGCCAGGGCUACACAAAAAAACCUUGUCUCAAAAGUCAAAAUACAAACAAAAGAGAGAAAAGGAAGGAAGGAAAGAAUUUGAAAUAUUAAAAUGCAAAAGCCCUUCACCAUAGCCCCCAGGUGAUCAGCAGCAUUGCUUCCUCGGCUCCCCAGUGCUGCCCUAGGCCAGUAUAAAGACUCUGUAUUGCACUGUAGACUCUGCUAGCAGACGGCACUGAGAGGAGCCAGCGCUCGAGGGCGUUCUCUUGCGGUCGCACUAGUGUGGAAUUCUCGGGUGUCAAGG
B7: ENSMUSG00000090935.132|Synj2bp|162:172 (ssRNA)
RNA: GGGAGUUCUACAGUCCGACGAUCGCUUCGAUAUCCGCAUGCUAUCUCUCUCUCACUCACCAUCUCUGACAUCCUCCCAUAUUCUUUCUCCUCCACAUAGCCAAUACAAGAUUUAAAGUGACUGCUUAUCACCCAAAACCCUGCUAUUCAAAAUCUCCUAUUCUAAUGGAAGAGUACAGGGGUUAUUUGAAGAAAAGCUGUGGUGCACACACACACGGGGAAGCCUUGCUUAGAAUGAAUGAGAAGUUACAUAUUUUACUAGGACUGCCAAUAAAAACUCAGCUAUCAUCCAAAGAGGAAAAGCCUCUUGCGGUCGCACUAGUGUGGAAUUCUCGGGUGUCAAGG
B8: ENSMUSG00000029028.117|Lrrc47 (ssRNA)
RNA: GGGAGUUCUACAGUCCGACGAUCGCUUCGAUAUCCGCAUGCUAGCUCCAAUGUGACUCUCCUGUCUCCUGUCCUCAUGGAUCACUCAGUAACUGCUGGGGAUGUUCUGAAUCAUGUGGCCUGUGGCCGUGCUGGAGAGUCAGGUUGAACGCAGGCAUUCUAUUGAACAGUAUUUAUUUUUCUACAACAUGUUAAUAGAAUUUUUUUUUAAAUCAGCUGUGCAUAGACAGUUGAGAACAUCAUGUUGUGAGUGUAAUCUUCUUAGAGCUUGUUUCCAGGCACCGUGCUGCCGCCAUGCUCCCAGCUCUUGCGGUCGCACUAGUGUGGAAUUCUCGGGUGUCAAGG
B9: ENSMUSG00000029028.162|Lrrc47|217:221 (ssRNA)
RNA: GGGAGUUCUACAGUCCGACGAUCGCUUCGAUAUCCGCAUGCUAGCCUUCCACGGCUGUGCUUGGAACUGUAGUGCUGGUCGUUGUUGGCACAUCUGCGCCUUGGCCAAGGAAGUUAUCUAUGUCCGUGUAGUCCUUUGUAGUCAGACAGAUGCUUCGUGGACUGUGCCUCACACAUGGCCCUGCAGGCUCCAUGUCAGCGUGUCCCACUAUUCAUGUCCCAUCUCUGUGCAUCCUGACUGCGCACAUCCCAUCUCCGCAACACAACGCAUCUGUACCAGCACACAGCUGCCAUCCCUCGAGCCCUCUUGCGGUCGCACUAGUGUGGAAUUCUCGGGUGUCAAGG
B10: ENSMUSG00000004113.139|Cacna1b|48:52;226:230 (ssRNA)
RNA: GGGAGUUCUACAGUCCGACGAUCGCUUCGAUAUCCGCAUGCUACACCAGUGAUCUCACGUCUCUUGUGGUCUUGGAGUCAAAUAGCACAUCAUACUAGAGAUGCGCUCAAGGGCCUGCCUUUCACCUACACUGUCACCAUAACAGGGACCAAAUCUGGAGGAUGUCCUUGCUGUUGAUUCUGGUUUUCAGUCACAACACUUUCACUGUUUGUCAUUUCUAUGUAGUUGAUCUAGAAAAAGCAGAAAUCAAAACAGGAAAGGAAAUGUUACACAAACUUUAAAAAAAAAGUCAACAUGUAGGAACUCUUGCGGUCGCACUAGUGUGGAAUUCUCGGGUGUCAAGG
B11: ENSMUSG00000031028.90|Tub|13:17;146:150 (ssRNA)
RNA: GGGAGUUCUACAGUCCGACGAUCGCUUCGAUAUCCGCAUGCUAGGCACUCAAGCUCAUACUAGAAAAAGCUCUGGUGGUCAGCAGAAAGCACUCCCACUUCAAAAGGGCCCAUUAGGCCCAAAGGGGGUUAGGAGUGGUAGGGAUAGGUGCGUGGCAGGUCCCUGCUAGGAUUGCAGGGGCCUGGCCAACACAAUUAGCUGGAGGCUUAGAAUGCUAGCUCAUUUGUUGCUACAGAUUUGCCCAGUGCUUGCACACGUAAGAACCCAGCUCUCAAGGCCAAAUAUCUGAGUGGAUGGGGAUGACUCUUGCGGUCGCACUAGUGUGGAAUUCUCGGGUGUCAAGG
B12: ENSMUSG00000061578.112|Ksr2 (ssRNA)
RNA: GGGAGUUCUACAGUCCGACGAUCGCUUCGAUAUCCGCAUGCUAACCCUUCUCCCAUUUUGUAAGAACACUGUUCUAACUCACCUCAUGCCCACGCUACCCUGGGCAACUGGAGAACACCAUAGCGUUUCAGCUGAUGUGACAUUUGGUGUGACCUUUACCAGUUCACCAUCAUUCAUGGCUUCCCCCAAAGUCCCGAGUCCUGAGAACCGGGGCUGUGGCAAGAGAGUUCUGGUGUGUUCUCUCUGUGGGGCUAGCAAUGCCGGGGUUAAGUUCUCCCUCGGUGAUGGAGACGGUCCUGGGUACUCUUGCGGUCGCACUAGUGUGGAAUUCUCGGGUGUCAAGG
B13: ENSMUSG00000090935.58|Synj2bp (ssRNA)
RNA: GGGAGUUCUACAGUCCGACGAUCGCUUCGAUAUCCGCAUGCUACACAGGUUACCAGUGCAGAAUGGACCUAUAGUACAUCGAGGUGAAGGAGAGCCAAGUGGAGUUCCUGUAGCUAUGGUGCUGCUACCAGUGUUUGCCCUCACCAUGGUAGCAGUUUGGGCCUUCGUGAGAUACCGAAAGCAGCUUUGAAAUGCUUGCUGUCUUCCAGUGUGUCCAAUGAACUCUCUCUCUCACUCACCAUCUCUGACAUCCUCCCAUAUUCUUUCUCCUCCACAUAGCCAAUACAAGAUUUAAAGUGACUGCUCUUGCGGUCGCACUAGUGUGGAAUUCUCGGGUGUCAAGG

molecular target: TDP-43 (Homo sapiens, UniProt Q13148 1-414); experiment: RNA Bind-n-Seq with designed 260-mer pool; 25 mM Tris-HCl, 150 mM KCl, 3 mM MgCl2, BSA (printed 500 mg/mL), 20 units/mL SUPERase IN; pH not stated; 500 nM RNA pool, 1 h, 4 C; TDP-43 5, 50, 500 nM; high values mean tight binding; conditions: protein: recombinant; tags: SBP (GST cleaved off with PreScission; pGEX-GST-SBP)
Procedure, shortened: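 An in vitro-transcribed pool of 260-nt 3′ UTR oligos (500 nM) was incubated for 1 h at 4 °C with recombinant SBP-tagged TDP-43 at 5, 50 or 500 nM held on streptavidin beads. The buffer contained 25 mM Tris-HCl, 150 mM KCl, 3 mM MgCl2, BSA and SUPERase IN. Biotin-eluted bound RNA was sequenced, and binding, R, is each oligo's normalized read abundance in the bound sample over that in input.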

Chain of TDP-43 (Q13148 whole entry): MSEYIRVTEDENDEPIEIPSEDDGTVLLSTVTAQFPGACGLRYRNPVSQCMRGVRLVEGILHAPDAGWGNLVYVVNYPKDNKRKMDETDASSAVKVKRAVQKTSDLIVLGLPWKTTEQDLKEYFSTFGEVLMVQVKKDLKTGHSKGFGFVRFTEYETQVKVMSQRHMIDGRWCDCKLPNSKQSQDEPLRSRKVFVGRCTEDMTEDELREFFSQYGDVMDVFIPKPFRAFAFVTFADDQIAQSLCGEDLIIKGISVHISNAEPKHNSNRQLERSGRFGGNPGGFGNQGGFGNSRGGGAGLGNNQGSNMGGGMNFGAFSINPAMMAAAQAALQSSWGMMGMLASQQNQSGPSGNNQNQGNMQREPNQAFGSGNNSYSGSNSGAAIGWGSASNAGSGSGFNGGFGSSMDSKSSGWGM

Row | Binder | binding signal
1 | B1 | 0.389 R (bound/input frequency ratio)
2 | B2 | 1.12 R (bound/input frequency ratio)
3 | B3 | 0.86 R (bound/input frequency ratio)
4 | B4 | 0.604 R (bound/input frequency ratio)
5 | B5 | 0.754 R (bound/input frequency ratio)
6 | B6 | 0.552 R (bound/input frequency ratio)
7 | B7 | 0.765 R (bound/input frequency ratio)
8 | B8 | 0.231 R (bound/input frequency ratio)
9 | B9 | 0.706 R (bound/input frequency ratio)
10 | B10 | 0.174 R (bound/input frequency ratio)
11 | B11 | 1.27 R (bound/input frequency ratio)
12 | B12 | 0.565 R (bound/input frequency ratio)
13 | B13 | 1.69 R (bound/input frequency ratio)
